Screens (PubChem BioAssay)
Most compounds without a hit are left out; they make up all but 6.8% or so of the library.
C diff HTS: blocks growth of Clostridium difficile. Clostridium difficile clinical isolate growth, OD600, 24 h; stronger effect = lower value. growth activity, negative = inhibition, % at 16 µg/mL (by protocol). 0.25% of 86,000 active. AID 1259249;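 active = mean growth activity at or below -80% and every replicate also at or below -80%; inconclusive = mean at or below -80% but some replicate above -80%; inactive = mean growth activity above -80%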;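 also: 0% = DMSO wells and -100% = levofloxacin 16 µg/mL wells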
Pf Dd2 inh: blocks growth of Plasmodium falciparum Dd2 parasites; P. falciparum Dd2 growth, SYBR Green, 72 h; stronger effect = lower value; activity change, % at 10 µM; 2.3% of 94,000 active; in the data active = activity change below about -80%; inconclusive = no clear call, values can overlap the other calls
T cruzi growth-1: blocks T. cruzi growth in NIH3T3 culture; T. cruzi beta-gal in NIH3T3, GalScreen luminescence, 90 h; inhibition, % at 8.34 µM; 5.9% of 77,000 active; AID 624255;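 active = mean inhibition above about 93%, with at least 55% of replicates each passing it, limit read from the data, passing the limit was not always enough; inconclusive = only one of those two conditions holds; inactive = neither condition holds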
T cruzi growth-2: blocks T. cruzi growth in NIH3T3 host cells | shares compounds with T cruzi growth-1 | 72% of 5,600 active | inhibition, % at 8.35 µM | AID 651739 | T. cruzi beta-gal in NIH3T3, GalScreen luminescence, 90 h;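 active = mean replicate inhibition above about 95% and at least 55% of replicates individually reaching it, limit read from the data; inconclusive = only one of the two criteria is met; inactive = neither criterion is met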
T cruzi growth-3: inhibitors of T. cruzi proliferation | AID 651740 | shares compounds with T cruzi growth-1 | 21% of 5,600 active | inhibition, % at 2.09 µM | T. cruzi beta-gal in NIH3T3, GalScreen luminescence, 90 h;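 active = mean inhibition above about 95%, with at least 55% of replicates also reaching it, limit read from the data; inconclusive = meets just one of the two conditions; inactive = meets neither condition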;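 also: plate controls were neutral control median for no effect and positive control median for full effect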
NIH3T3 tox: cytotoxicity in mouse NIH/3T3 fibroblasts; AID 651742; shares compounds with T cruzi growth-1; NIH/3T3 viability, CellTiter-Glo ATP luminescence, 90 h; cytotoxicity (signal decrease), % at 8.35 µM; 14% of 5,600 active;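 active = mean signal decrease across replicates above about 35% based on untreated-well scatter, with enough replicates individually passing, limit read from the data; inconclusive = no rule stated though some were filed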;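 also: 0% = median of neutral control wells and 100% = median of positive control wells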
3T3 cytotox 2: kills mouse NIH/3T3 fibroblasts; shares compounds with T cruzi growth-1; NIH/3T3 viability, CellTiter-Glo ATP luminescence, 90 h; inhibition, % at 24.9 µM; 56% of 5,600 active;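 active = mean loss of cell viability signal at or above a set limit, and enough replicates individually reaching it; inconclusive = meets only the mean limit or only the replicate share; inactive = meets neither condition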;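 also: 0% = median of neutral control wells and 100% = median of positive control wells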
An asterisk follows results filed as active; u = inconclusive; x = not tested or not shown.

SMILES	C diff HTS	Pf Dd2 inh	T cruzi growth-1	T cruzi growth-2	T cruzi growth-3	NIH3T3 tox	3T3 cytotox 2
C[C@H](CO)N1C[C@H](C)[C@H](CN(C)S(C)(=O)=O)Oc2ccc(NC(=O)Cc3cn(C)c4ccccc34)cc2C1=O	1.2	-74.1	-16.8	x	x	x	x
O=C(NCCCN1CCOCC1)[C@H]1[C@H](CO)[C@H]2Cn3c(ccc(C4=CCCCC4)c3=O)[C@@H]1N2	21.7	x	32.5	x	x	x	x
CC(=O)N1Cc2cc(C(=O)NCC(F)(F)F)nc(-c3cccc(-c4cncnc4)c3)c2[C@H]1CCO	-6.4	-4.8	x	x	x	x	x
C[C@H]1CN([C@@H](C)CO)C(=O)c2cccc(NS(=O)(=O)c3ccc(F)cc3)c2O[C@@H]1CN(C)C(=O)Nc1cccc2ccccc12	-2.3	10.7	x	x	x	x	x
CC(=O)N1CCCCN2[C@@H](CO)[C@H](c3ccc(C#Cc4ccccc4F)cc3)[C@@H]2C1	-1.8	-4.4	88.3	x	x	x	x
Cc1ccc(S(=O)(=O)Nc2ccc3c(c2)C(=O)N([C@H](C)CO)C[C@H](C)[C@H](CN(C)C(=O)Nc2ccccc2)OCCCC[C@@H](C)O3)cc1	x	-1.9	-47.4	x	x	x	x
O=C(c1cccc(F)c1)N1CCCCN2[C@H](C1)[C@H](c1ccc(C#CC3(O)CCCC3)cc1)[C@@H]2CO	-0.9	12.7	84.8	x	x	x	x
CNC[C@H]1Oc2cc(C#CC3CCCC3)ccc2S(=O)(=O)N([C@H](C)CO)C[C@H]1C	-1.9	-38.6	59.0	x	x	x	x
O=C(Nc1ccccc1)N1CCCCN2[C@@H](CO)[C@H](c3ccc(C#CC4CC4)cc3)[C@@H]2C1	21.5	-17.8	108.0*	89.4	69.7	u	103.3*
COc1ccccc1CNC(=O)C[C@H]1CC[C@H]2[C@@H](COC[C@@H](O)CN2Cc2cccc(-c3ccncc3)c2)O1	-4.7	x	112.7*	82.2	81.5	6.4	30.9*
Cn1cnc(S(=O)(=O)N2CC[C@H]3[C@H](CO)Nc4ccc(-c5cccc(F)c5)cc4[C@H]32)c1	-12.9	4.1	110.1*	98.8*	29.9	-1.5	2.8
COc1ccc(NC(=O)Nc2ccc3c(c2)C(=O)N([C@@H](C)CO)C[C@H](C)[C@H](CN(C)C(=O)Cc2ccccc2)OCCCC[C@@H](C)O3)cc1	10.3	-74.8	20.8	x	x	x	x
O=C(C1CCCC1)N1CC[C@H]2[C@H](CO)Nc3ccc(C#Cc4ccc(F)cc4)cc3[C@H]21	15.6	-73.3	x	x	x	x	x
COc1ccc(-c2ccc3c(c2)[C@@H]2[C@@H](CCN2C(=O)c2ccncc2)[C@@H](CO)N3C)cc1	-1.9	-0.5	97.8*	101.4*	84.1	9.2	14.9
CCCC#Cc1ccc2c(c1)O[C@@H](CN(C)C(=O)CC1CC1)[C@@H](C)CN([C@@H](C)CO)S2(=O)=O	-3.2	-30.6	57.1	x	x	x	x
C[C@H](CO)N1C[C@H](C)[C@H](CN(C)C(=O)NC2CCCCC2)Oc2ccc(NS(=O)(=O)c3cn(C)cn3)cc2C1=O	x	11.1	88.9	x	x	x	x
O=C(C[C@H]1CC[C@H]2[C@@H](COC[C@H](O)CN2C(=O)Nc2ccc(Cl)c(Cl)c2)O1)NCc1ccccc1	x	-0.6	51.3	x	x	x	x
CN(C)C(=O)c1ccc(-c2ccc3c(c2)[C@H]2[C@H](CCN2C(=O)Cc2ccccn2)[C@H](CO)N3C)cc1	-6.4	-30.2	90.2	x	x	x	x
O=C(c1cccc(F)c1)N1CCCCN2[C@H](CO)[C@H](c3ccc(-c4ccc(F)cc4)cc3)[C@@H]2C1	38.3	10.8	110.6*	110.4*	95.5*	23.2	64.8*
COc1ccccc1NC(=O)N1CC[C@@H]2[C@H]1c1cc(-c3ccccc3)ccc1N(C)[C@H]2CO	28.1	-2.1	75.3	x	x	x	x
O=C(C[C@H]1C[C@@H]2c3cc(NC(=O)Nc4ccc(C(F)(F)F)cc4)ccc3O[C@@H]2[C@H](CO)O1)NCc1ccc(Cl)cc1	x	1.6	u	107.7*	49.2	21.7	-3.6
O=C(NCCN1CCCCC1)[C@H]1N[C@H]2c3ccc(-c4ccncc4)c(=O)n3C[C@H]2[C@@H]1CO	-3.4	-1.1	101.8*	-43.0	-1.2	-5.2	-21.4
O=S(=O)(c1ccc(F)cc1)N1CCCCN2[C@H](CO)[C@H](c3ccc(-c4ccccc4F)cc3)[C@@H]2C1	1.4	18.0	110.6*	104.3*	74.5	24.1	93.6*
C[C@H]1CCCCO[C@@H](CN(C)Cc2ccc(C(F)(F)F)cc2)[C@@H](C)CN([C@@H](C)CO)C(=O)c2cc(NS(=O)(=O)c3cccs3)ccc2O1	5.1	-52.7	111.9*	89.8	58.2	18.0	105.1*
COc1ccc(CN(C)C[C@H]2OCCCC[C@H](C)Oc3ccc(NC(=O)Nc4ccc5c(c4)OCO5)cc3C(=O)N([C@@H](C)CO)C[C@@H]2C)cc1	x	-50.6	105.5*	101.0*	81.1	24.7	104.4*
SMILES	C diff HTS	Pf Dd2 inh	T cruzi growth-1	T cruzi growth-2	T cruzi growth-3	NIH3T3 tox	3T3 cytotox 2
C[C@H](CO)N1C[C@H](C)[C@H](CN(C)C(=O)c2cccc(F)c2)Oc2cc(-c3cccnc3)ccc2S1(=O)=O	4.6	-29.1	28.0	x	x	x	x
OC[C@@H]1[C@H](c2ccc(C#Cc3ccccc3F)cc2)[C@@H]2CN(Cc3cncnc3)CCCCN12	-6.2	-23.3	106.7*	107.3*	86.7	47.4*	103.7*
C[C@@H]1CN([C@@H](C)CO)C(=O)c2cc(NS(=O)(=O)c3ccccc3)ccc2O[C@@H]1CN(C)Cc1ccc2c(c1)OCO2	2.0	-2.0	101.9*	-31.2	11.0	-4.7	17.7
N#C[C@H]1[C@@H](c2ccc(-c3ccccc3F)cc2)[C@H](CO)N1C(=O)Cc1ccccc1	12.3	-4.6	75.9	x	x	x	x
CCCNC(=O)N(C)C[C@@H]1Oc2cc(C#CCC(C)C)ccc2S(=O)(=O)N([C@H](C)CO)C[C@@H]1C	-2.7	-37.3	61.9	x	x	x	x
C[C@H](CO)N1C[C@H](C)[C@H](CN(C)C(=O)Cc2ccccc2)Oc2cc(C#CC3(O)CCCC3)ccc2S1(=O)=O	-12.9	-50.8	-36.5	x	x	x	x
OC[C@@H]1[C@@H](c2ccc(C3=CCCC3)cc2)[C@@H]2CN(CCC(F)(F)F)CCCCN12	-10.3	-27.1	88.6	x	x	x	x
Cc1cc(C(=O)Nc2cccc3c2O[C@@H](CN(C)S(C)(=O)=O)[C@@H](C)CN([C@@H](C)CO)C3=O)n(C)n1	8.3	-8.8	61.4	x	x	x	x
CC(=O)N1CCCCN2[C@H](CO)[C@@H](c3ccc(-c4ccc(F)cc4)cc3)[C@H]2C1	-14.0	21.8	-7.6	x	x	x	x
